Source: PubChem (National Center for Advancing Translational Sciences (NCATS))
Sampled rows, rich in hits. Any-hit rate of the full collection: about 10%.
JMJD2A Tudor inh = blocks the human JMJD2A Tudor domain. AlphaScreen JMJD2A-Tudor / H3K4me3 peptide binding. O75164. AID 504339. Potency, µM (top dose mostly 114 µM), inactives show at the top dose activity change, negative = inhibition, hits mostly inhibitors. 4.4% of 390,000 active; further: on the % scale 0 is the no-effect control and ±100 the full control effect; nearly all actives have a fitted effect of over 50% in size
HP1b chromo inh = HP1-beta chromodomain-methylated histone interaction inhibition. AlphaScreen HP1-beta / biotin-H3K9me3 peptide binding. Potency, µM (series often up to 114 µM), for inactives: at the top dose activity change, negative = inhibition, usual class: inhibitors. 0.56% of 390,000 active; further: nearly all actives have a fitted effect of over 70% in size
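Compound inhibition of the preformed complex between 50 nM HP1-beta and 50 nM biotinylated H3K9me3 peptide was read by AlphaScreen. Buffer was PBS pH 7.4 with 0.01% Tween-20. Incubations ran 30 min at room temperature, with 10 ug/mL donor/acceptor beads.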
GLS inh = inhibitors of human glutaminase (GLS); O94925; GLS enzymatic activity, qHTS titration; Potency, µM (titrated, usually from 45.5 µM), inactives show at the top dose activity change, negative = inhibition, hits mostly inhibitors; 0.21% of 410,000 active; further: on the % scale 0 is the no-effect control and ±100 the full control effect
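Read-out is an Amplex red fluorescence increase coupled through glutamate oxidase and HRP, measured before and after 30 min room-temperature incubation. hKGA is in 45 mM KH2PO4 (pH 8.2) with 0.02% Tween-20; glutamine added as 1mM solution.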
BAZ2B block = BAZ2B (human) inhibition; Potency, µM (doses to about 114 µM), inactives show at the top dose activity change, negative = inhibition, most hits filed as inhibitors; 4.4% of 360,000 active; AID 504333; AlphaScreen BAZ2B-H3K14Ac peptide displacement; further: on the % scale 0 is the no-effect control and ±100 the full control effect; nearly all actives have a fitted effect of over 60% in size
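Protein-peptide AlphaScreen: BAZ2B 50 nM, b-H3K14Ac 50 nM, 1x PBS pH 7.4 + 0.01% Tween-20. Preincubation 30 min RT; cpd 30 min RT (top 110 uM); beads 20 min RT, light-protected.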
L3MBTL1 block = L3MBTL1 (human) inhibition. AlphaScreen L3MBTL1–H3K9me1 peptide binding. Potency, µM (highest dose often 57.1 µM), without a hit: at the highest dose activity, negative = inhibition, most hits filed as inhibitors. 0.66% of 230,000 active. Q9Y468. AID 485360; further: on the % scale 0 is the no-effect control and ±100 the full control effect; nearly all actives have a fitted effect of over 60% in size
Target sequence (Q9Y468 whole entry, looked up): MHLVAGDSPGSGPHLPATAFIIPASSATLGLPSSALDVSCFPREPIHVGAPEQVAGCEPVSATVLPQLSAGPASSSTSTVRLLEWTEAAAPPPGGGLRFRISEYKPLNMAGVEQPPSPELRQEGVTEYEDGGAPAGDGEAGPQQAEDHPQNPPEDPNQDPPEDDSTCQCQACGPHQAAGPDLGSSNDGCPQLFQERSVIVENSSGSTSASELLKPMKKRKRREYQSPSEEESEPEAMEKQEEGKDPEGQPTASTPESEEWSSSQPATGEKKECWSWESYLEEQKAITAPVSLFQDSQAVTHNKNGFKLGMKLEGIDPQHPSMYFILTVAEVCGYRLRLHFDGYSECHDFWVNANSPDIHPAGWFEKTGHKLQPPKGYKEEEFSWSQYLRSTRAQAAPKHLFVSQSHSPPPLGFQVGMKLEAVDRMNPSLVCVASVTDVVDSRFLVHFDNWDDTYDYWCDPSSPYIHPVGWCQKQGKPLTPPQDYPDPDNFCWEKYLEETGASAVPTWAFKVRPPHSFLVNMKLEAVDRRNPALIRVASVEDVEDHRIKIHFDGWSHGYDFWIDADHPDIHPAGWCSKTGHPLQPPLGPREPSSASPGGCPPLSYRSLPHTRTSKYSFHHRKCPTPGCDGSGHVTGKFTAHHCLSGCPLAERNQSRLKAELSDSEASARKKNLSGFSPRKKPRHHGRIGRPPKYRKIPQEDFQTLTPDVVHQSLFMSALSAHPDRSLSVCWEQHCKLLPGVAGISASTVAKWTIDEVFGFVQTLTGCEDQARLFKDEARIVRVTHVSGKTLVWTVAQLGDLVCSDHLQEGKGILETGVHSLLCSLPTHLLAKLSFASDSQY
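Displacement of a biotinylated histone H3(1-15) peptide monomethylated at Lys9 (75 nM) from L3MBTL1 (50 nM) was measured by AlphaScreen after a 30 min room-temperature compound incubation; cefsulodin titration served as intraplate control.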
G9a inh = blocks human histone lysine methyltransferase G9a; 8.8% of 350,000 active; AID 504332; Potency, µM (highest dose often 102 µM), inactives show at the top dose activity, negative = inhibition, most hits filed as inhibitors; Q96KQ7; G9a H3K9 monomethylation, AlphaScreen, 2 h; further: on the % scale 0 is the no-effect control and ±100 the full control effect; nearly all actives have a fitted effect of over 75% in size
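Step 1: enzyme (final 20 nM) with compound, 15 min RT. Step 2: substrate peptide 500 nM and SAM 20 uM, 2 h RT. Step 3: anti-H3K9me1 antibody and AlphaScreen beads, 10 min, then plate read.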
Starred values were filed as active, the others as inactive; ! = repeats disagree; [ ] = dose if it differs, or a comment. The call rests on the fitted dose curve; in most records, active means well fitted curve in the direction sought with a large enough effect; inconclusive means small, poorly fitted or top-dose-only effect, or another doubt; inactive means no such curve, though single readings can be large; an effect the other way counts as inactive or inconclusive. Potency means the concentration at half of the fitted maximal effect.

For CCC(CC)C(=O)Nc1nnc(S(=O)(=O)N2CCc3ccccc32)s1 the results were JMJD2A Tudor inh -6.2%, HP1b chromo inh 20.4%, GLS inh 7.4%, BAZ2B block inconclusive, L3MBTL1 block -4.7% and G9a inh 7.08µM*.
CCN1CCN(C(c2cccc(Cl)c2)c2c(O)cc(C)n(CCOC)c2=O)CC1 (stereo not given) was read as JMJD2A Tudor inh -9.4%, HP1b chromo inh 25.6%[57 µM], GLS inh 13.0%, BAZ2B block 6.5% and G9a inh inconclusive.
COc1cc(OC)cc(-c2nc3nc(C)c(CCC(=O)Nc4ccc(F)cc4F)c(C)n3n2)c1 was read as JMJD2A Tudor inh -19.9%, HP1b chromo inh 28.2%, GLS inh -3.6%, BAZ2B block -18.8% and G9a inh -31.1%[59 µM].
`CC(=O)O[C@H]1[C@H](O)[C@H](Oc2c(O)c(C)c3c4c2[C@@H](C)CC[C@@H]4[C@@H](C)C[C@H]3C=C(C)C)O[C@@H](C)[C@H]1O` gave JMJD2A Tudor inh 31.6µM*, HP1b chromo inh -21.3%, GLS inh -3.4% and L3MBTL1 block -9.0%.
`CCCCN(CC)CCOc1cccc2ccccc12` gave G9a inh 39.5%[59 µM].
Cc1ccn(-c2ccc(NC(=O)c3cccs3)cc2)n1 was read as JMJD2A Tudor inh -10.3%, HP1b chromo inh 6.9%, GLS inh 8.2%, BAZ2B block 2.6% and G9a inh 70.8µM*.
Screening CCN(CC)S(=O)(=O)c1ccc(C(=O)NCc2nnc(SCC(=O)OC)n2C)cc1 returned JMJD2A Tudor inh -1.3%, HP1b chromo inh 22.5%, GLS inh 1.7%, BAZ2B block 6.9%, L3MBTL1 block -0.5% and G9a inh 5.1%.
`Cc1cc2c(s1)c1cnn(Cc3cc(C(F)(F)F)cc(Cl)c3F)c(=O)c1n2C` gave JMJD2A Tudor inh -26.7%.
For CCNc1c([N+](=O)[O-])ncn1C the results were JMJD2A Tudor inh -5.5%, HP1b chromo inh 23.7%, GLS inh 4.4%, BAZ2B block -16.1% and G9a inh 2.0%[59 µM].
`O=C(NCc1ccco1)c1c[nH]c2ccc(S(=O)(=O)Nc3ccc(F)cc3F)cc2c1=O` gave JMJD2A Tudor inh inconclusive, HP1b chromo inh inconclusive, GLS inh -1.2% and G9a inh inconclusive.
For CC(C)NC1=C(Cl)C(=O)c2ccccc2C1=O the results were JMJD2A Tudor inh 39.8µM*, HP1b chromo inh 15.8µM*, GLS inh -2.8%, BAZ2B block 25.1µM* and G9a inh 20µM*.
Cc1ccc(Cl)cc1NC(=O)CSc1nc2ccccc2c2nc(-c3ccccc3)nn12 was read as JMJD2A Tudor inh -8.3%, HP1b chromo inh 44.1%, GLS inh 2.9%, BAZ2B block 2.3% and G9a inh 10.0%[59 µM].
COc1cc(-c2nnc(NC(=O)c3ccco3)o2)cc(OC)c1OC was read as JMJD2A Tudor inh inconclusive, HP1b chromo inh 19.2%, GLS inh 2.8%, BAZ2B block 79.4µM*, L3MBTL1 block -3.9% and G9a inh inconclusive.
COc1cccc(C(=O)N2CCN(Cc3ccco3)CC2)c1OC was read as JMJD2A Tudor inh inconclusive, HP1b chromo inh inconclusive, GLS inh 1.3%, BAZ2B block -36.8%, L3MBTL1 block 2.6% and G9a inh -0.3%[59 µM].
For CCN(Cc1ccccc1)S(=O)(=O)c1ccc(C(=O)N(CCCN(C)C)c2nc3cc4c(cc3s2)OCO4)cc1 the results were JMJD2A Tudor inh 56.2µM*, HP1b chromo inh -12.0%, GLS inh 6.7% and BAZ2B block 25.1µM*.
Screening Cc1ccccc1Nc1c(-c2cccc(N(C)C)c2)nc2ccc(Br)cn12 returned JMJD2A Tudor inh -25.3%, HP1b chromo inh -4.2%, GLS inh -9.7%, BAZ2B block -30.0% and G9a inh -11.6%[59 µM].
Screening CCOc1ccc(-c2nnc(SCC(=O)NCc3ccccc3Cl)o2)cc1 returned JMJD2A Tudor inh -13.6%, HP1b chromo inh 37.8%, GLS inh -5.6%, BAZ2B block -10.6% and G9a inh inconclusive.
`O=C(CCN1CCN(c2ccccc2)CC1)Nc1ccc(Cl)cc1` gave JMJD2A Tudor inh -12.2%, HP1b chromo inh 27.3%, GLS inh 1.1%, BAZ2B block 29.7%, L3MBTL1 block inconclusive and G9a inh 35.9%[59 µM].
`CCCN1CNc2c(c(=O)[nH]c(=S)n2CCc2c(Cl)cccc2Cl)C1` gave JMJD2A Tudor inh -16.3% and HP1b chromo inh 20.3%.
For COc1cc([N+](=O)[O-])cc(/C=N/NC(=O)c2ccc(NC(=O)c3ccc(C)cc3)cc2)c1O the results were JMJD2A Tudor inh 0.0%[57.1 µM], HP1b chromo inh 36.1%, GLS inh 0.0%, BAZ2B block 11.6%, L3MBTL1 block -1.6% and G9a inh 24.2%.
`CC(=O)c1cc(-c2ccc(F)cc2)n(CC(=O)NCc2ccc(C)cc2)c1C` gave JMJD2A Tudor inh -3.5%, HP1b chromo inh 13.4%, GLS inh -2.1%, BAZ2B block 6.4% and G9a inh 6.2%[59 µM].
Screening COCCn1c(=O)c(-c2ccccc2)nc2cnc(N3CCN(C)CC3)nc21 returned G9a inh -1.5%[0.501 µM].
Screening CCC(C)NC(=O)CC1Oc2ccc(Cl)cc2NC1=O (stereo not given) returned JMJD2A Tudor inh -10.6%, HP1b chromo inh 47.1%, GLS inh 6.9%, BAZ2B block 10.5% and G9a inh 44.7µM*.
`Cn1c(=O)c2[nH]c(N=NNc3ccccc3F)nc2n(C)c1=O` gave JMJD2A Tudor inh 7.94µM*, HP1b chromo inh 20µM*, GLS inh -12.5%, BAZ2B block 20µM*, L3MBTL1 block 4.6% and G9a inh 1.78µM*.
`COc1cc(/C=C2\C(=O)ON=C2c2ccccc2)cc(Br)c1O` gave JMJD2A Tudor inh 25.1µM*, HP1b chromo inh 28.2µM*, GLS inh 42.1%, BAZ2B block 39.8µM* and G9a inh 35.5µM*.
`COc1cccc(NC(=O)C2CCN(S(=O)(=O)c3c(C)noc3/C=C/c3cccs3)CC2)c1` gave JMJD2A Tudor inh -22.3%, HP1b chromo inh 19.2%, GLS inh 1.7% and G9a inh -26.1%[59 µM].
Screening N#Cc1c(-c2ccco2)cc(C2CC2)nc1N returned JMJD2A Tudor inh -0.7%, HP1b chromo inh 29.9%, GLS inh -1.6%, BAZ2B block -2.3%, L3MBTL1 block 5.4% and G9a inh 14.1µM*.
COc1cc(/C=C2\SC(=Nc3ccccc3)N(CCc3c[nH]c4ccccc34)C2=O)ccc1OC(C)C(=O)O (stereo not given) was read as JMJD2A Tudor inh 56.2µM*, HP1b chromo inh inconclusive, GLS inh 24.7%, BAZ2B block 44.7µM*, L3MBTL1 block -5.3% and G9a inh 6.31µM*.
